Assay results taken from PubChem BioAssay (NCATS).
Inconclusive results are not listed. The source made the active and inactive calls. Calls follow the shape of the dose curve; as a rule, active = well fitted inhibition curve with a large enough effect; inconclusive = small, poorly fitted or top-dose-only effect, or effect the other way; inactive = flat fitted curve, though single readings scatter.

Assay: qHTS for Inhibitors of Plasmodium falciparum (GB4) proliferation (AID 504315); also: nearly all actives have a fitted effect of over 50% in size;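 as to activity change, negative = inhibition: 0% = DMSO vehicle and -100% = 0.29 µM artemisinin control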
Conditions: P. falciparum GB4 in erythrocytes, SYBR Green DNA, 72 h; series mostly up to 6.7 µM; activity change, negative = inhibition: at the top concentration
Text: Plasmodium falciparum is a virulent malarial parasite that kills 1-2 million people worldwide each year. Malaria not only inflicts tremendous suffering and morbidity on the human population, but has dramatically influenced the course of civilization with profound sociological and economic implications (Shah, S. 2010). Transmitted by mosquitoes, the sporozoite form of the parasite enters the blood stream to infect hepatocytes, where they become merozoites that infect red blood cells (erythrocytes). Within erythrocytes, merozoites begin a […] cycle of growth and division, after which the parasite is released to infect new red blood cells. Gametocytes, which form within erythrocytes as well, circulate in the bloodstream and are ingested by the mosquito, thereby completing the life cycle (see CDC website). To profile malarial lines for differential chemical responses and to identify inhibitors of malarial growth, an assay that measures P. falciparum growth and replication within erythrocytes was employed. This assay uses a DNA binding fluorescent dye (SYBR Green) to detect parasite DNA following cell lysis. Because mature erythrocytes lack DNA, only Plasmodium-derived DNA is detected. The P. falciparum line cp250, derived from a malarial isolate from Cambodia, (Mu, J., et al. 2010) was added to the panel of lines, Dd2, HB3, 7G8 and GB4 in this study. Laboratory of Assay Development and Screening Technology [ADST] and NIH Chemical Genomics Center [NCGC] Boston University, Chemistry Department, Center for Chemical Methodology and Library Development [CMLD-BU] NIH National Institute of Allergy and Infectious Diseases [NIAID]
ADST Assay Protocol Summary: The 1536-well SYBR Green viability assay was based on the method of Bennett et al (2004) and described previously in 1536-well format (Yuan J., et al. 2009). For screening 3 ul culture medium was dispensed into 1536 well black clear bottom plates (Aurora Biotechnologies) using a Multidrop Combi (Thermo Fisher Scientific Inc.), 23 nL compounds in DMSO were added by a pin transfer (Cleveland, P.H. and Koutz, P.J, 2005) using a pin tool-based delivery system (Kalypsys), and 5 ul of erythrocytes infected with P. falciparum one of five lines (cp250, Dd2, HB3, 7G8 or GB4, 0.3% parasitemia, 2.5% hematocrit final concentration) were added. The plates were incubated at 37C in a humidified incubator in 5% CO2 for 72 h, and 2 ul lysis buffer (20 mM Tris HCl, 10 mM EDTA, 0.16% saponin, 1.6% triton X, 10X SYBR Green I (supplied as 10,000X final concentration by Invitrogen) was added to each well. The plates were mixed for 25 sec with gentle shaking and incubated overnight at room temperature in the dark. The following morning, fluorescence intensity at 485(14) nm excitation and 535(25) nm emission wavelengths was measured on an EnVision (Perkin Elmer) plate reader. Plate reads were normalized relative to the control inhibitor (0.29 uM artemisinin) and vehicle (DMSO) wells present on each plate and then corrected by an algorithm using vehicle-only control plates at the beginning and end of the compound plate stack. References Shah, S. (2010). The Fever: how malaria has ruled humankind for 500,000 years. New York, Sarah Crichton Books. CDC web site, http://www.cdc.gov/malaria/about/biology/index.html Mu, J., Myers, R.A., Jiang, H., Liu, S., Ricklefs, S., Waisberg, M., Chotivanich, K., Wilairatana, P., Krudsood, S., White, N.J., et Plasmodium falciparum genome-wide scans for positive selection, recombination hot spots and resistance to antimalarial drugs Nature Genetics 2010, 42, pp 268-271 Bennett TN, Paguio, M., Gligorijevic, B., Seudieu, C., Kosar, A. D., Davidson, E., and Roepe, P. D. Novel, rapid, and inexpensive cell-based quantification of antimalarial drug efficacy Antimicrobial Agents Chemother. 2004, 48(5): pp 1807-10 Yuan J, Johnson RL, Huang RL, Wichterman J, Jiang HY, Hayton K, Fidock DA, Wellems TE, Inglese J, Austin CP, Su XZ. […]
Potency is read from the fitted curve at half-maximal effect.

Potency, active:
COC(=O)C1=C(C(=O)OC)[C@@H]2Nc3ccccc3[C@@]23C[C@@H](C(=O)OC)N(S(=O)(=O)c2ccc4c(c2)OCCN4C)C3=N1 1690 nM, CC#CCN1c2ccccc2[C@]23C[C@@H](C(=O)OC)N(S(=O)(=O)c4ccc(C)cc4)C2=NC(C(=O)OC)=C(C(=O)OC)[C@H]13 1690 nM, CC1(C)O[C@@H](C(O)(c2cc(F)c(F)c(F)c2)c2cc(F)c(F)c(F)c2)[C@H](C(O)(c2cc(F)c(F)c(F)c2)c2cc(F)c(F)c(F)c2)O1 953 nM, CC#CCN1c2ccccc2[C@]23C[C@@H](C(=O)OC)N(S(=O)(=O)c4ccc(Br)cc4)C2=NC(C(=O)OC)=C(C(=O)OC)[C@H]13 1690 nM, COC(=O)C1=C(C(=O)OC)[C@@H]2Nc3ccccc3[C@@]23C[C@@H](C(=O)OC)N(S(=O)(=O)c2ccc(Br)cc2)C3=N1 1900 nM

Potency, inactive:
COC(=O)CCCC1=CC2=CC(=O)C(C)(OC(=O)c3cccs3)C(=O)C2=CN1CCCCO (stereo not given), COCCN1C(=O)N[C@@H](c2cccc(C(F)(F)F)c2)[C@@H](C(=O)OC)[C@H]1C, CCN1C(=O)N[C@@H](c2cccc(C(F)(F)F)c2)[C@@H](C(=O)OC)[C@H]1C, COc1ccc(NC(=O)N2CCc3nc(COc4ccccc4)c4c(c3C2)CO[C@@H](C)C4)cc1

Activity change, negative = inhibition, inactive:
COC(=O)CC1c2ccccc2C=C(C)N1C(=O)OC (stereo not given) -4.97%, COC/C=C/C1=CC2=CC(=O)C(C)(OC(=O)c3cnc4ccccc4n3)C(=O)C2=CN1C1CCCCC1 (stereo not given) 8.76%, COC/C=C/C1=CC2=CC(=O)C(C)(OC(=O)c3cnc4ccccc4n3)C(=O)C2=CN1CC1CC1 (stereo not given) 6.05%, CCOC(=O)C=CCCCC=CC(=O)c1ccccc1 8.06%, CCCCC1=CC2=CC(=O)C(C)(OC(=O)CC)C(=O)C2=CN1CCN1CCOCC1 (stereo not given) -1.64%, COC/C=C/C1=CC2=CC(=O)C(C)(OC(=O)c3cnc4ccccc4n3)C(=O)C2=CN1CC(C)C (stereo not given) -3.19%, C=CCN1c2ccccc2[C@]23C[C@@H](C(=O)OC)N(C(=O)CC(C)C)C2=NC(C(=O)OC)=C(C(=O)OC)[C@H]13 -0.534%, C=C(C(C)=O)C(O)C=Cc1ccco1 (stereo not given) 16.5%, COC(=O)C1=C(C)N(Cc2ccccc2)C(=O)N[C@H]1c1cccs1 -0.507%, CCN1C(=O)N[C@@H](c2cccc(C(F)(F)F)c2)C(C(C)=O)=C1C 5.99%, COC(=O)C1=C(C(=O)OC)[C@@H]2N(C)c3ccc(OC)cc3[C@@]23C[C@@H](C(=O)OC)N(C(=O)COCc2ccccc2)C3=N1 15.5%, COC(=O)C1=C(C(=O)OC)[C@@H]2Nc3ccccc3[C@@]23C[C@@H](C(=O)OC)N(S(=O)(=O)c2ccc(C)cc2)C3=N1 4.3%, COC(=O)C1=C(C(=O)OC)[C@@H]2N(C)c3ccccc3[C@@]23C[C@@H](C(=O)OC)N=C3N1 5.52%, COC(=O)CCC(=O)OC1(C)C(=O)C2=CN(CC(C)C)C(c3ccc(OC)cc3)=CC2=C(Br)C1=O (stereo not given) -0.536%, CCOC(=O)CN1C(=O)N[C@@H](CCc2ccccc2)C(C(C)=O)=C1C -13%, COCCN1C(=O)N[C@@H](c2cccc(F)c2)C(C(C)=O)=C1C 11.7%, COCCN1C(=O)N[C@@H](c2ccco2)C(C(=O)OC)=C1C -0.507%, CCN1C(=O)N[C@@H](c2ccco2)C(C(=O)OC)=C1C 4.46%, COc1ccc(C2=CC3=C(Br)C(=O)C(C)(OC(=O)c4ccco4)C(=O)C3=CO2)cc1 (stereo not given) -9.43%, COC(=O)C1=C(C(=O)OC)[C@@H]2N(C)c3ccccc3[C@@]23C[C@@H](C(=O)OC)N(C(=O)C2CCC2)C3=N1 1.27%, CC(=O)c1ccc([C@@H]2C=C[C@H](O)[C@@H](CO)O2)cc1 0.905%, CCN1C(=O)N[C@H](c2ccccc2)C(C(C)=O)=C1C 2.46%, CCOC(=O)CNC(=O)O[C@@H]1C(=O)c2cc(OC)ccc2O[C@H]1c1ccc(OC)c(Br)c1 -1.62%, COC(=O)C1=C(C(=O)OC)[C@@H]2N(C)c3ccccc3[C@@]23C[C@@H](C(=O)OC)N(C(=O)COCc2ccccc2)C3=N1 6.25%, CC1(OC(=O)CCc2ccccc2)C(=O)C=C2C=C(c3ccc(C#N)cc3)N(C3CCCCC3)C=C2C1=O (stereo not given) 4.03%, COC(=O)C1=C(C(=O)OC)[C@@H]2N(Cc3ccccc3)c3ccccc3[C@@]23C[C@@H](C(=O)OC)N(C(C)=O)C3=N1 8.04%, CCOC(=O)CN1C(=O)NC(c2cccc(C(F)(F)F)c2)C(C(C)=O)=C1C (stereo not given) 10.8%, CC1(OC(=O)CCc2ccccc2)C(=O)C=C2C=C(c3ccc(C#N)cc3)N(CCN3CCOCC3)C=C2C1=O (stereo not given) 7.36%, COC/C=C/C1=CC2=CC(=O)C(C)(OC(=O)c3cnc4ccccc4n3)C(=O)C2=CN1C(CO)CO (stereo not given) 10.3%, CCN1C(=O)N[C@@H](c2ccc(Br)cc2)C(C(C)=O)=C1C 4.17%, CCN1C(=O)N[C@@H](c2cccc(F)c2)C(C(=O)OC)=C1C 9.06%
